Sampled rows, rich in hits. Any-hit rate of the full collection: about 2.4%.
Tb PGK inh – T. brucei PGK inhibition; PGK/GAPDH coupled, Kinase-Glo luminescence, 60 min; Potency, µM (doses to about 57.5 µM), most hits filed as inhibitors; 380,000 compounds, 0.043% hits; AID 602233; also: nearly all actives have a fitted effect of over 60% in size
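Luminescent ATP detection (Kinase-Glo Plus) follows a 60-minute room-temperature incubation, with wells lacking PGK as controls. Buffer: 100 mM TEA (pH 7.6), 5 mM MgCl2, 0.01% Tween-20. Coupling enzyme GAPDH (100 nM final) supplies unstable 1,3-BPG in-well.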
Rango release inh – inhibitors of RanGTP-induced Rango-importin beta complex dissociation; O95149+P62826; Biochemical FRET Rango-importin beta, RanGTP-induced dissociation; Potency, µM (doses to about 46.1 µM); 340,000 compounds, 0.071% hits; calls by dose curve; also: nearly all actives have a fitted effect of over 45% in size
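Rango/importin beta premix (0.1/0.25 uM final), PBS + 1 mM DTT + 0.02% Tween-20 + 0.1% BSA; cpd 5 min RT; FRET pre-read; + RanGTP-RCC1 (0.6 uM Ran, 2 mM GTP, 0.2 uM RCC1); 45 min RT; FRET post-read, ex 430, em 486/530 nm.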
Tb PFK inh – T. brucei PFK enzyme inhibition; O15648; T. brucei PFK, ADP-Glo luminescence; Potency, µM (top dose mostly 57.5 µM), most hits filed as inhibitors; 330,000 compounds, 0.17% hits; AID 485367; also: nearly all actives have a fitted effect of over 60% in size
Target sequence (O15648 whole entry, looked up): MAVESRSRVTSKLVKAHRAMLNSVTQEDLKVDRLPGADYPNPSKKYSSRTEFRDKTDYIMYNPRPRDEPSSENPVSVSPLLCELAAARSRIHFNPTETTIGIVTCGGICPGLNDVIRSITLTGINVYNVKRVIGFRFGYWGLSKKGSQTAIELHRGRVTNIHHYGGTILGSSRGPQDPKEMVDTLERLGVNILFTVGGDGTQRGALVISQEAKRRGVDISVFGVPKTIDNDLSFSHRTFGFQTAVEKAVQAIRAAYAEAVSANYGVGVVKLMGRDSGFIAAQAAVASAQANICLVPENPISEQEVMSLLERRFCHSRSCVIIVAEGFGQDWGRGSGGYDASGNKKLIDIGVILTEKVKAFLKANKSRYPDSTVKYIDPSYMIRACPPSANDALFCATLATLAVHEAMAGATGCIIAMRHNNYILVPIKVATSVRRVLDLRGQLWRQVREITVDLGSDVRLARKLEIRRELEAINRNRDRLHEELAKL
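Luminescent ADP detection (ADP-Glo, two-step: ATP depletion then ADP-to-ATP conversion for luciferase) reported PFK activity after 45 min room-temperature reaction of 1.25 nM enzyme with 0.5 mM F6P and 0.1 mM ATP at pH 8.0.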
PKM2 activator – PKM2 (human) enzyme activation | Potency, µM (titrated, usually from 57.5 µM), actives largely listed as activators | purified PKM2, Kinase-Glo ATP luminescence, activation; response scale: 0% is enzyme alone, no compound | AID 1631 | 260,000 compounds, 0.34% hits; also: nearly all actives have a fitted effect of over 55% in size
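Purified hPK-M2 (>95% pure) converted ADP (0.1 mM final) to ATP with 0.5 mM PEP in 50 mM imidazole pH7.2, KCl, MgCl2, Tween 20, BSA; 1 h at room temperature. ATP detected by Kinase-Glo luminescence.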
Rango complex inh – prevents formation of the Rango-importin beta complex. Potency, µM (top dose mostly 92.2 µM). 340,000 compounds, 0.031% hits. Rango CFP/YFP FRET sensor + importin beta, 45 min. Q14974; calls by dose curve; also: nearly all actives have a fitted effect of over 15% in size
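FRET biosensor Rango (snurportin 1 IBB between N-terminal EYFP and C-terminal Cerulean), 50 nM in PBS/1 mM DTT/0.02% Tween-20/0.1% BSA, preincubated 5 min RT with compound; 0.125 microM importin beta added, 45 min RT, CFP/YFP FRET ratio read.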
ELG1 DNA repair – inhibitors of ELG1-dependent DNA repair in HEK293T cells. HEK293T ELG1-luciferase reporter, luminescence, 16 h; DNA damage induced by 5-fluorouridine. Potency, µM (top dose mostly 46.1 µM), usual class: inhibitors. 330,000 compounds, 2.3% hits; also: nearly all actives have a fitted effect of over 55% in size
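Step one: seed 2,000 cells per well. Step two: pin-transfer compound or DMSO alongside 5-fluorouridine. Step three: incubate 16 hr, 37 °C, 5% CO2. Step four: add ONE-Glo, wait 30 min, read luminescence.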
Large screens that a line does not name were inactive. Unless noted, calls follow the shape of the dose curve; as a rule, active = well fitted curve in the direction sought with a large enough effect; inconclusive = small, poorly fitted or top-dose-only effect, or another doubt; inactive = no such curve, though single readings can be large; an effect the other way counts as inactive or inconclusive.

COc1ccc(-n2c(C)c(C)c3c(N)ncnc32)cc1	ELG1 DNA repair 10.3µM
COc1cc(/C=C2\SC(=S)N(CCC(=O)Nc3ccc(O)cc3)C2=O)cc(OC)c1OC	ELG1 DNA repair 23.1µM (no result: PKM2 activator)
COc1ccc(S(=O)(=O)N2CCC(n3cnc4ccccc43)CC2)cc1	PKM2 activator 16µM, ELG1 DNA repair inconclusive
O=C(CCCCn1c(=O)c2ccccc2n(CC(=O)Nc2ccc(F)cc2)c1=O)NCc1ccco1	ELG1 DNA repair 21µM
Cc1ccc(C)c(NS(=O)(=O)c2ccc(NC(=O)CSc3ccc(Cl)cc3)cc2)c1	ELG1 DNA repair inconclusive
CC(=O)c1ccc(N2CCN(C(=O)c3ccc(Cn4c(=O)[nH]c5ccccc5c4=O)cc3)CC2)cc1	none (no result: Rango release inh, Tb PFK inh, PKM2 activator, Rango complex inh, ELG1 DNA repair)
O=C(COc1ccccc1Cl)Nc1cccc(S(=O)(=O)N2CCCC2)c1	ELG1 DNA repair inconclusive (no result: PKM2 activator)
C[C@H](NC(=O)c1ccccc1)C(=O)N1CCN(Cc2ccc3c(c2)OCO3)CC1	none (no result: PKM2 activator)
Cn1c(=O)c2c(nc(NCc3ccco3)n2C/C=C/c2ccccc2)n(C)c1=O	ELG1 DNA repair 4.61µM
CCOc1ccc(Nc2nc(-c3cccc(Cl)c3)c3c(n2)-c2ccccc2OC3)cc1	none (no result: Rango release inh, Tb PFK inh, PKM2 activator, Rango complex inh, ELG1 DNA repair)
O=C(CN1C(=O)NC(Cc2c[nH]c3ccccc23)C1=O)Nc1cccc(S(=O)(=O)N2CCCC2)c1 (stereo not drawn)	none
CCN(CC)S(=O)(=O)c1ccc(C(=O)NCCN2C(=O)S/C(=C\c3cccnc3)C2=O)cc1	ELG1 DNA repair 14.6µM
CCOC(=O)CSc1ccc(C(=O)NCCCN2CCOCC2)cc1[N+](=O)[O-]	none (no result: Tb PGK inh, PKM2 activator)
O=C(NCCOC(=O)c1ccc(C(=O)OCCNC(=O)c2cccnc2)s1)c1cccnc1	PKM2 activator 16µM
O=c1[nH]c2cc3c(cc2cc1CN(Cc1ccco1)C(=S)NCC1CCCO1)OCCO3 (stereo not drawn)	none
Cc1sc2nc(CN(C(=O)c3cccs3)C3CCCC3)[nH]c(=O)c2c1C	ELG1 DNA repair inconclusive
O=C(Nc1ccccc1)NN(C(=O)CCl)c1ccccc1	ELG1 DNA repair 23µM
O=C(/C=C/c1cccs1)c1ccc(N2CCOCC2)cc1	ELG1 DNA repair inconclusive
COc1ccccc1N1CCN(C(=O)c2sc3ncnc(N4CCN(c5ccccn5)CC4)c3c2C)CC1	ELG1 DNA repair 18.3µM (no result: PKM2 activator)
COc1ccc(-n2cc(CNCCCn3ccnc3)c(-c3cccc(F)c3)n2)cc1	none
Cc1ccc2[nH]c(=O)c(CN(CCN3CCOCC3)C(=O)Nc3ccccc3F)cc2c1	ELG1 DNA repair 16µM
O=C(c1ccco1)N1CCN(C(=O)c2cnn(-c3ccc(Cl)cc3)c2C2CCNCC2)CC1	none (no result: PKM2 activator)
Cc1ccc(C)c(/C=C/C(=O)c2ccccc(=O)c2O)c1	Rango release inh inconclusive, Rango complex inh inconclusive, ELG1 DNA repair inconclusive
CC1(C)C(=O)CC[C@@]2(C)[C@H]1CC[C@@]1(C)CC3=C(CC[C@@H]12)[C@@]1(C)CCC(=O)C(C)(C)[C@@H]1CC3	none (no result: Tb PGK inh, Rango release inh, PKM2 activator, Rango complex inh)
CCOc1cc(/C=C/C(=O)c2ccc(C)cc2)ccc1OCC(=O)N(C)C	Rango complex inh inconclusive, ELG1 DNA repair 18µM
NC(=S)N1OC[C@@H]2COc3ccc4ccccc4c3[C@@H]21	ELG1 DNA repair 11.6µM
COc1cccc(N2CCN(C(=O)c3oc4ccccc4c3NC(=O)Cc3ccc(OC)c(OC)c3)CC2)c1	ELG1 DNA repair 16µM (no result: PKM2 activator)
Cc1ccc(-c2csc3nc(C)n(N)c(=O)c23)o1	ELG1 DNA repair inconclusive
COc1ccc(CCNC(=O)c2ccc(CS(=O)(=O)Cc3cccc(C)c3)o2)cc1OC	ELG1 DNA repair 23.1µM (no result: PKM2 activator)
C=CCC1(CC=C)CCCN1C(=O)c1ccc2oc(CCCC)nc2c1	none (no result: Rango release inh, Tb PFK inh, PKM2 activator, Rango complex inh, ELG1 DNA repair)
C1=CCN(c2nc(N3CCOCC3)nc(N3CCCc4ccccc43)n2)CC1	none (no result: Rango release inh, Tb PFK inh, PKM2 activator, Rango complex inh, ELG1 DNA repair)
Clc1ccc(Cl)c(-c2nn3c(COc4ccccc4)nnc3s2)c1	none
COc1ccc(/C=C2\SC(N3CCc4ccccc4C3)=NC2=O)cc1	Rango complex inh inconclusive
